# MITF act – increases MITF-driven TRPM1 promoter luciferase signal; SK-MEL-5 TRPM1-promoter luciferase, 24 h; % of positive control, neutral wells = 0; activation, % at 12.5 µM; 0.75% of 300,000 active;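 active = mean activation of at least 80% with every replicate also reaching 80%; inconclusive = mean reaches 80% but some replicate falls short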
# esBAF inh – SWI/SNF esBAF complex inhibition; 2% of 350,000 active; reporter increase, % at 12.5 µM; AID 602393; mouse ES cells, Bmi1-luciferase knock-in reporter, 24 h; 100% = twice the neutral-well signal; in the data active = activation above about 40%; inconclusive = no clear call, values can overlap the other calls;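 also: a rise in the Bmi1 reporter signal indicates esBAF inhibition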
# Wnt act – Wnt/beta-catenin pathway activation; Wnt/beta-catenin reporter cell assay, activator, plate reader; activation, % at 9.35 µM; 1.2% of 300,000 active; AID 743398; in the data active = activation above about 30%, passing the limit was not always enough; inconclusive = no clear call, values can overlap the other calls
# EBV LMP1 NFkB – inhibitors of Epstein-Barr LMP1-induced NF-kappaB reporter; LMP1-induced NF-kappaB luciferase reporter cells, luminescence; inhibition, % at 12.5 µM; 0.69% of 350,000 active; in the data active = inhibition above about 41%; inconclusive = no clear call, values can overlap the other calls
# TRPM1 prom inh – reduces MITF-dependent TRPM1 promoter luciferase signal | inhibition, % at 12.5 µM | AID 488899 | SK-MEL-5 TRPM1 promoter luciferase, 24 h | 0.83% of 330,000 active;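 active = mean inhibition across replicates of 60% or more, whatever share of single replicates reaches that level; inconclusive = some that reach 60%, reason not given; inactive = mean inhibition across replicates below 60%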
# C2C12 statin – suppressors of simvastatin-induced myotoxicity in C2C12 myotubes; 0.78% of 330,000 active; rescue of ATP level, % at 7.49 µM; ATP luminescence, 48 h; scaled: DMSO 0, geranylgeraniol control 100;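 active = mean ATP rescue above about 67%, or every replicate alone reaching that limit, limit read from the data, passing the limit was not always enough; inconclusive = no clear call, values can overlap the other calls; inactive = mean under the limit and some replicate under it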;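 also: myotubes were challenged with 10 µM simvastatin during compound exposure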
# Hits are given with their value; 0 = inactive; ? = inconclusive; - = no result given. Most compounds without a hit are left out; they make up all but 4% or so of the library.
SMILES,MITF act,esBAF inh,Wnt act,EBV LMP1 NFkB,TRPM1 prom inh,C2C12 statin
Cc1cc(=O)n(CCO)c(O)c1C#N,-,0,0,0,0,0
Cn1c(=O)c2[nH]c(COc3ccccc3)nc2n(C)c1=O,0,0,0,0,0,0
Cc1nn(Cc2ccccc2Cl)c2sc(C(=O)NCc3ccc4c(c3)OCO4)cc12,0,0,-,0,0,126
COc1cc(C(=O)NC2CCN(C)CC2)ccc1Nc1ncc2c(n1)N(C1CCCC1)CCC(=O)N2C(C)C,0,0,-,0,74.3,0
O=C(Nc1ccccc1Br)c1cc(=O)c2ccccc2o1,152,49,0,0,0,0
CCSc1cc(C)nc2c(-c3ccc(Cl)cc3)c(C)nn12,0,0,0,0,0,93
COc1cc(/C=C/c2ccc3cccc(OC)c3n2)c(OC(C)=O)c([N+](=O)[O-])c1,-,0,0,0,0,0
CCOC(=O)c1ccc(N/C=C/C(=O)c2ccccc2)cc1,0,-,74,0,0,-
C/C(CC(=O)Nc1cccnc1)=N\NC(=O)C(=O)NC(C)C,-,-,0,0,0,-
O=C(c1ccco1)N1CCN(Cc2ccc(F)cc2Cl)CC1,0,45.9,0,0,0,0
O=C1c2cccnc2C(=O)N1CNc1ccc(Cl)cc1,0,-,0,0,0,-
Cc1nc(NC(=O)COc2ccc(Cl)cc2)sc1C(=O)N(C)C,-,-,0,-,-,-
CCC(C)NC(=O)Cc1c(C)c2cc3c(cc2oc1=O)OC(C)(C)CC3 (stereo unspecified),0,67,0,0,0,0
CC1(C)CC(=O)C(C=NCCN2CCN(C(=S)Nc3ccccc3)CC2)=C(O)C1,-,0,0,0,0,0
CCOc1cc(C(c2c(C)[nH][nH]c2=O)c2c(C)[nH][nH]c2=O)ccc1OCc1ccc([N+](=O)[O-])cc1,0,0,-,0,0,0
Cn1cccc1Cc1nnc(SCC(=O)Nc2nc3ccccc3s2)n1CCc1ccccc1,0,0,0,0,0,-
Clc1ccc(-c2nc(-c3ccncc3)no2)c(Cl)c1,-,-,60,0,0,-
CCCCNC(=O)Cc1c(O)c2ccccc2[nH]c1=O,-,0,-,0,0,0
CCc1ccc(NC(=O)c2cc(C)on2)cc1,?,0,0,0,0,0
O=C(NNS(=O)(=O)c1ccc(Br)cc1)c1sccc1-n1cccc1,0,-,0,0,0,-
CCc1ccc(/C(C)=N\Nc2ccc([N+](=O)[O-])cc2)cc1,-,44.0,-,0,0,0
O=C(c1ccccc1)c1c2c(cc3sc4ccccc4[n+]13)-c1cccc3cccc-2c13,0,-,0,0,85.5,-
O=C(Nc1ccc(Cl)c(NC(=O)c2cccs2)c1)c1ccco1,-,0,0,0,0,0
C[C@H](CO)N1C[C@H](C)[C@H](CN(C)S(=O)(=O)c2cccs2)Oc2c(NC(=O)C3CCCCC3)cccc2C1=O,-,0,-,-,-,0
CC(=O)c1c(C)[nH]c(C(=O)Nc2nc(-c3ccc(Cl)cc3)cs2)c1C,0,-,0,0,0,-
SMILES,MITF act,esBAF inh,Wnt act,EBV LMP1 NFkB,TRPM1 prom inh,C2C12 statin
Clc1ccc(OCCCCCN2CCCC2)c(Br)c1,0,0,0,0,0,0
Nc1[nH]n(-c2ccccc2)c(=O)c1N=Nc1ccc2c(c1)OCO2,0,0,58,0,0,0
CC(=O)Nc1cc(-c2nn(C)c(=O)c3ccccc23)ccc1N1CCCCC1,0,0,0,0,0,0
COc1ccc(CN(C(=O)c2nsc(Cl)c2Cl)C(C(=O)NC2CCCCC2)c2ccc(OC)cc2)cc1 (stereo unspecified),0,-,-,0,0,-
COc1ccc(-c2noc(N3CCCC(C(=O)Nc4ccc(C(C)=O)cc4)C3)n2)cc1 (stereo unspecified),0,48.0,0,0,0,0
CO/N=C/c1ccc(Sc2ccccc2N)c([N+](=O)[O-])c1,0,0,-,0,0,128
CC(C)CCNC1c2ccccc2C(=O)N1Cc1ccccc1 (stereo unspecified),0,0,0,0,0,0
C[C@H]1CN([C@@H](C)CO)C(=O)c2cc(NC(=O)CCN3CCOCC3)ccc2O[C@@H]1CN(C)S(=O)(=O)c1cn(C)cn1,-,0,-,-,-,0
CC(C)(C)C(=O)/C=C(\N)c1ccncc1,0,0,0,0,0,-
CCC(Sc1nc2ccccc2c(=O)[nH]1)C(=O)Nc1ccc(C(C)=O)cc1 (stereo unspecified),0,70.2,0,0,0,0
CCOC(=O)Nc1c(C(=O)OC)[nH]c2cc(OC)ccc12,0,0,-,0,0,107
O=C(NC1CC1)c1cc(=S)[nH]c2ccccc12,0,0,0,0,0,0
Oc1ccccc1-c1cc(-c2cccc(F)c2)n[nH]1,-,45,-,0,0,0
Nc1c(C(=O)N2CCCC2)sc2nc(-c3ccccc3)ccc12,103,69,49,0,0,0
CC(=O)c1c(C)[nH]c(C(=O)Nc2cc(C)cc(C)c2)c1C,0,-,-,0,0,-
C=CCOC(=O)c1ccc(-n2cncn2)nc1,0,0,0,0,0,134
COc1ccc(C(=O)N/N=C/C(=O)c2ccccc2)cc1,0,62,32,0,0,0
CCOc1ccccc1-c1nc(CN2CCN(C(=O)c3ccco3)CC2)c(C)o1,0,0,0,0,0,0
NC1(C(=O)O)CSSC1,0,-,0,0,65,-
COc1cc(C2Nc3cc(Cl)c(S(N)(=O)=O)cc3S(=O)(=O)N2)cc(OC)c1OC (stereo unspecified),0,0,-,0,0,0
COc1ccc(C#Cc2ccc([C@H]3[C@H]4CN(C(=O)c5ccncc5)CCCCN4[C@H]3CO)cc2)cc1,-,0,-,-,-,98
CCCCN1C(=O)/C(=C2\SC(N3CCCCC3)=NC2=O)c2ccccc21,107,51,0,0,0,?
CC(C)Cc1cc(C(=O)Nc2ccc(F)cc2F)no1,0,79,0,0,0,0
Cc1ccnc(SCC(=O)c2ccc(Br)cc2)c1C#N,0,-,42.0,0,0,-
COc1ccc(/C(N)=N/OC(=O)C2CCCCC2)cc1OC,88,51,0,0,0,0
SMILES,MITF act,esBAF inh,Wnt act,EBV LMP1 NFkB,TRPM1 prom inh,C2C12 statin
Cc1ccccc1NN1C(=O)C=CC1=O,0,0,-,0,0,0
CCOc1ccc(/C=N/NC(=O)c2ccoc2C)cc1OC,0,48.5,0,0,0,0
CCC1Oc2ccccc2N(CC(=O)Nc2ccc(OC)cc2OC)C1=O (stereo unspecified),0,0,-,0,0,0
COc1cc(/C=N/n2cnnc2)ccc1OCc1ccc(C)cc1,0,57,-,0,0,0
Cc1ccc(-n2[nH]c(C)c(/C=N/c3ccccn3)c2=O)cc1,0,0,-,0,0,0
CC(C)(C)C(=O)NC(=S)Nc1sc2c(c1C(N)=O)CCC2,0,0,0,0,0,-
N/C(=N\OC(=O)CC1CCCCC1)c1cccc(Br)c1,0,0,0,0,0,0
N#Cc1c(Oc2ccc3ccccc3c2)sc(C(=O)c2ccccc2)c1N,0,0,-,57.8,0,0
CC(=O)c1ccc(NC(=O)CSc2nc3[nH]ncc3c(=O)[nH]2)cc1,0,0,0,0,0,0

# Compound activity from PubChem BioAssay.
